# Experimental data as given in the supplement of paper PMC9262897, “Low-cost anti-mycobacterial drug discovery using engineered E. coli” (Nature Communications, 2022).
# Where a name gives a salt, the structure may show the parent alone. ± gives the standard deviation of the averaged measurements.
# System: E. coli TESEC Mtb Alr
# Assay: growth (OD600 after 10 h); higher = more growth (less inhibition)
# Details: arabinose 1000000 nM; compound 0.1 mM; raw OD600 reference: median of DMSO wells 0.193, cell-free background 0.041
# Protocol: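 TESEC Mtb Alr E. coli, or the Alr+ wild-type control, in 384-well plates with Prestwick library compounds at 0.1 mM and 1% DMSO, across arabinose induction levels of 1E3 to 1E7 nM. Growth is read as OD600 after 10 h at 37 °C in triplicate biological replicates.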
row,SMILES,growth
1,"CN1CCc2c(c3ccccc3n2Cc2ccccc2)C1 [Mebhydroline 1,5-naphtalenedisulfonate]",0.133 ± 0.0032
2,C[C@@H](O[C@H]1OCCN(Cc2n[nH]c(=O)[nH]2)[C@H]1c1ccc(F)cc1)c1cc(C(F)(F)F)cc(C(F)(F)F)c1 [Aprepitant],0.0675 ± 0.0089
3,COc1cccc(N(C)C(=S)Oc2ccc3c(c2)CCCC3)n1 [Liranaftate],0.1202 ± 0.0011
4,Oc1c(Cl)cc(Cl)c(Cl)c1Cc1c(O)c(Cl)cc(Cl)c1Cl [Hexachlorophene],0.04387 ± 5.8e-05
5,CC1(C)S[C@@H]2[C@H](NC(=O)[C@H](N)c3ccccc3)C(=O)N2[C@H]1C(=O)O [Ampicillin trihydrate],0.1927 ± 0.0013
6,CCC(=O)O[C@]1(C(=O)SCF)[C@H](C)C[C@H]2[C@@H]3C[C@H](F)C4=CC(=O)C=C[C@]4(C)[C@@]3(F)[C@@H](O)C[C@@]21C [Fluticasone propionate],0.201 ± 0.013
7,CCCC(=O)Nc1ccc(OCC(O)CNC(C)C)c(C(C)=O)c1 (configuration not stated) [Acebutolol hydrochloride],0.174 ± 0.0073
8,CC(C)(C)NC[C@H](O)COc1cccc2c1CCCC2=O [(-) -Levobunolol hydrochloride],0.1733 ± 0.0014
9,COC(=O)CCc1ccc(OCC(O)CNC(C)C)cc1 (configuration not stated) [Esmolol hydrochloride],0.195 ± 0.0068
10,O=c1[nH]cnc2c1ncn2[C@H]1CC[C@@H](CO)O1 [Didanosine],0.149 ± 0.0069
11,C[C@@H]1CCC[C@H](C)N1NC(=O)c1ccc(Cl)c(S(N)(=O)=O)c1 [Clopamide],0.173 ± 0.0061
12,CCCc1nn(C)c2c(=O)[nH]c(-c3cc(S(=O)(=O)N4CCN(C)CC4)ccc3OCC)nc12 [Sildenafil],0.1606 ± 0.00076
